PubChem BioAssay AID504340 (NMMLSC, 2011)
Activity calls are given as the source filed them.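 Rule for the calls: active = GFP response above 150% of the DMSO control; inconclusive = Under 70 cell events counted for a yeast strain; inactive = the rest.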

Assay: yeast TOR pathway CIT2-GFP reporter retest – flow cytometry, third cherry pick, single plex, confirmation (AID 504340);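 note: median GFP fluorescence over all cells with no mother versus daughter split; sample signal as a ratio to the plate DMSO mean so 100% equals DMSO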
Details: S. cerevisiae CIT2-GFP strain, 3 h, at 10 µM, active compounds read high

GFP response vs DMSO, inactive:
Cc1ccc(NC(=O)O/N=C2\CCCCC2c2ccc([N+](=O)[O-])cc2[N+](=O)[O-])cc1 (centres undefined) 106%
COc1cccc2c(Cl)c(CCCl)c(C)nc12 111%
Cn1c(NCCO)nc2c(c1=O)C1(CCCCC1)Cc1ccccc1-2 116%
O=C(O)CCCCCNc1ncnc2ccc(Br)cc12 106%
COc1cccc(N/C=C/C(=O)c2ccc(Cl)cc2)c1 107%
CCN(CC)c1ncnc2ccc(Br)cc12 97.7%
COC(=O)c1cc(=O)c2cccc(OC)c2[nH]1 101%
COc1ccccc1Nc1nc(NCCC(C)C)nc(N)c1[N+](=O)[O-] 114%
O=C1c2ccccc2C(=O)c2c1cccc2N(CCO)CCO 92.8%
Cc1ccc(Nc2cc(=O)[nH]c(=O)[nH]2)cc1C 104%
Nc1cccc2c1C(=O)c1ccc(Cl)cc1C2=O 107%
Cc1ccc(C)c(Nc2ncnc(N)c2[N+](=O)[O-])c1 104%
Cc1nc(Nc2ccc(Cl)cc2)c(C#N)c(=O)[nH]1 107%
CC(=O)Nn1cnc2c(c1=O)C1(CCCC1)Cc1ccccc1-2 89.6%
Cc1cccc(N/C=C/C(=O)c2ccc(Cl)cc2)c1 97.7%
COC(=O)COc1c(Cl)cc(Cl)c2ccc(C)nc12 106%
Cn1cccc1C(=O)Nc1nc(-c2ccccn2)cs1 106%
CCCCC(=O)NCCc1cc2c(OC)ccc(OC)c2[nH]c1=O 96.1%
O=C(N/N=C/c1ccccc1O)c1cccc2ccccc12 92.8%
COc1cccc(N/C(C)=C/C(=O)c2ccc(Br)cc2)c1 104%
COc1ccccc1-c1cc(C(F)(F)F)nc(S(=O)(=O)CCCC(=O)O)n1 111%
Cc1nc2c(O)cccc2cc1CO 101%
COc1ccc(NC(=O)O/N=C2/CCCc3ccc(OC)cc32)cc1 104%
Cc1cn2c(N)c(C=C3C=C(Cl)C(=O)C(Cl)=C3)c(=O)nc2s1 101%
Cc1cc(C)c(NC(=O)CC(=O)c2ccccc2)c(Cl)c1 92.8%
Nc1cc(C(=O)O)c(N)c2c1C(=O)c1ccccc1C2=O 94.5%
OCCN1CCN(c2ncnc3ccc(Br)cc23)CC1 101%
O=C(N/N=C/c1ccccc1)c1cccc2ccccc12 97.7%
N#Cc1c(N)nc(N)nc1Nc1ccc(Br)cc1 99.3%
COc1cccc(NC(=O)CC(C)=O)c1 106%
CN(C)CCCNc1cc(O)c2ncccc2c1 112%
Nn1cnc2c(c1=O)C1(CCCCC1)Cc1ccccc1-2 129%
Nc1c(C(=O)O)ccc2c1C(=O)c1ccccc1C2=O 101%
CC1=CN2C(=N)/C(=C/c3ccc(C)o3)C(=O)N=C2S1 112%
COc1cccc(N/C=C/C(=O)c2ccc(C)cc2)c1 92.8%
Nc1c(O)ccc2c1C(=O)c1ccccc1C2=O 99.3%
O=C(/C=C/Nc1cccc(O)c1)c1ccccc1 111%
Cc1ccc(-c2cc(C(F)F)nc(S(C)(=O)=O)n2)cc1 91.2%

GFP response vs DMSO, active:
Cc1ccc(NN2C(=O)C=C(c3ccccc3)C2=O)cc1 151%
